Bioassay records as filed in PubChem.
Peg3 prom inh-1 = reduces Peg3 promoter-driven luciferase expression in HeLa. HeLa PEG-Prom luciferase reporter, luminescence, overnight. inhibition, % at 20 µM. hit rate 1.7% among 360,000. AID 588405;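 active = inhibition of at least 50% at 20 µM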
KKLEB cytotox = reduces viability of KKLEB cystic fibrosis airway cells | hit rate 0.36% among 360,000 | KKLEB CF airway cells viability, ATPlite luminescence, overnight; active compounds read low; cells stimulated with P. aeruginosa culture filtrate | activity change (cytotoxicity), % at 5 µM;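 active = corrected activity change at or below -50% at 5 µM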
TROY signal inh = inhibitors of TROY-dependent NF-kB signaling; Q293 LMP1-TROYcd NF-kB luciferase reporter, 4 h; inhibition, % at 10 µM; hit rate 0.98% among 360,000; AID 1347056;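 active = compounds whose plate-normalised and pattern-corrected inhibition of the luciferase reporter signal at the single screening dose is 50% or more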
TWEAK-Fn14 inh = blocks TWEAK-Fn14 interaction in a reporter cell assay; TWEAK-stimulated Fn14 reporter cells, luciferase luminescence, 8 h; hit rate 2% among 360,000; AID 1159606; inhibition, % at 10 µM; in the data active = inhibition above about 50%
HIF-2a inh = HIF-2a inhibition; 786-0 RCC cells HIF-2a reporter, luciferase luminescence, overnight; inhibition, % at 18.8 µM; hit rate 0.72% among 360,000;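 active = inhibition of the luminescence signal of 40% or more relative to plate controls, in a single-dose primary screen at 18.75 µM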
CF NFkB block = cystic fibrosis NF-kB activation inhibition. hit rate 0.86% among 360,000. KKLEB NF-kB-GFP reporter, PAF-induced, GFP fluorescence overnight. inhibition, % at 5 µM;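 active = at least 50% inhibition at 5 µM, scaled per plate between neutral and stimulator controls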;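 also: PAF is a Pseudomonas aeruginosa culture filtrate used as stimulus; plate controls were PAF-stimulated DMSO wells for no effect and unstimulated DMSO wells for full effect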
Peg3 prom inh-2 = confirmation of Peg3 promoter inhibitors; hit rate 84% among 1,300; HeLa PEG-Prom luciferase reporter, luminescence, overnight; shares compounds with Peg3 prom inh-1; inhibition, % at 20 µM;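 active = at 20 µM dose, 40% or more inhibition averaged across four replicates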
Starred values were filed as active, the others as inactive; x = no result shown. Shown are actives, neighbours in structure and some others; about 4% of the full set was active somewhere.

SMILES | Peg3 prom inh-1 | KKLEB cytotox | TROY signal inh | TWEAK-Fn14 inh | HIF-2a inh | CF NFkB block | others
O=c1c2ccccc2nc(/C=C/c2ccc3c(c2)OCO3)n1-c1ccccc1 | 22 | 9 | -11 | -6 | 19 | -22
CCC(=NCc1cc(OC)cc(OC)c1)c1c(O)n(C)c(=O)n(C)c1=O | 23 | -2 | 32 | 37 | 16 | -21
COC(=O)C1=C(c2ccc(C(C)=O)cc2)C[C@@H]2CC[C@H]1N2C(=O)NCc1ccc(F)cc1 | 6 | -9 | -18 | 10 | 8 | -12
CNCC(O)c1cccc(OC(=O)c2ccccc2C)c1 (stereo not given) | 2 | 2 | 0 | 6 | 10 | 0
Cc1ccc(CN2Cc3ccc(Br)cc3-n3nncc3C2)cc1 | -8 | -2 | 7 | -9 | -3 | 11
CCC1C2CC3C4N(C)c5ccccc5C45CC(C2C5O)N3C1O (stereo not given) | 3 | -3 | 3 | 11 | 8 | 1
CC1=CC(O)C(O)C2(C)C1CC1OC(=O)C(O)C3C(C)C(O)C4(O)OCC13C42 (stereo not given) | 68* | 5 | 15 | -3 | 35 | -5 | Peg3 prom inh-2=45*
C[C@]1(O)CC[C@H]2[C@@H]3CCC4=CC(=O)CC[C@]4(C)[C@@]3(F)[C@@H](O)C[C@@]21C | -8 | 10 | -3 | -1 | 18 | 14
O=C(CSC1c2ccccc2-c2ccccc21)N/N=C/c1ccccc1O | 55* | -9 | -49 | 23 | 7 | -17 | Peg3 prom inh-2=64*
CCOC(=O)C(O)(c1ccc(NC(=S)NC(=O)c2ccc(Cl)cc2Cl)c(C)c1)C(F)(F)F (stereo not given) | 27 | 4 | 58* | 72* | 11 | 10
C[C@@H]1CN([C@H](C)CO)C(=O)CCCn2nncc2CO[C@@H]1CN(C)C(=O)Oc1cccc2ccccc12 | 5 | 11 | -12 | 12 | -12 | -3
CNCC(O)c1cc(OCc2ccccc2)c(OCc2ccccc2)cc1F (stereo not given) | 98* | -8 | 2 | -51 | -18 | -9 | Peg3 prom inh-2=89*
COC/C=C1\CN2C3C[C@@H]1[C@H]1COC4=Nc5cc(OC)c(OC)c(OC)c5[C@@]43C[C@@H]12 | 8 | 16 | 2 | 3 | 12 | -23
c1ccc(-c2[nH]c(-c3ccccc3)[n+](CC3CO3)c2-c2ccccc2)cc1 (stereo not given) | 30 | -13 | 41 | 80* | 36 | 38
O=c1cccc2n1CC1CC2CN(S(=O)(=O)c2ccc(F)cc2)C1 (stereo not given) | 13 | 8 | -1 | -6 | 15 | -6
O=C1NCN(c2ccccc2)C12CCN(C(c1cccc3ccccc13)c1nnnn1-c1ccc3c(c1)OCCO3)CC2 (stereo not given) | 26 | -1 | 10 | 37 | 15 | 10
CC1(C)CC[C@]2(C)CC[C@]3(C)C4C[C@@H]5OO[C@@]6(O5)C(CCCC6(C)C)[C@]4(C)CC[C@@]3(C)C2C1 (stereo not given in full) | 1 | -2 | 5 | 25 | 7 | 56*
CNC(=O)O/N=C(\C)Cc1nnn(-c2cc(C)on2)n1 | 12 | 15 | 73* | 21 | 29 | -10
CN1C(=O)N(C)C(=O)C(CCc2ccccn2)(CCc2ccccn2)C1=O | 17 | -4 | -10 | 8 | 1 | 1
COc1ccc(-n2nnnc2C(C2CC2)N2CCC(n3c(=O)[nH]c4ccccc43)CC2)cc1 (stereo not given) | 58* | -16 | 19 | 28 | 9 | -3 | Peg3 prom inh-2=58*
O=C1NC(=O)N(Cc2ccc(F)cc2)C(=O)/C1=C\C=C\c1ccco1 | 62* | -3 | -1 | 17 | 22 | 78* | Peg3 prom inh-2=66*
COc1ccc(S(=O)(=O)NC(CC(=O)N2CCC3(CC2)OCCO3)c2ccco2)cc1 (stereo not given) | -2 | 6 | 15 | 90* | 7 | -7
CC(Cc1ccccc1)N(C)CC1C(=O)C2CCC1C2 (stereo not given) | -13 | -1 | -12 | -20 | -20 | 4
C[C@]12CCC3C(CCC4=CC(O)CC[C@@]43/C=N/O)C1(O)CCC2C1=CC(=O)OC1 (stereo not given in full) | 105* | -62* | 41 | 84* | 31 | 81*
O=C1NC(=O)C(CCc2ccncc2)(Cc2cccc(Cl)c2Cl)C(=O)N1c1ccc(Br)cc1 (stereo not given) | 57* | -22 | 4 | 27 | 24 | 28
SMILES | Peg3 prom inh-1 | KKLEB cytotox | TROY signal inh | TWEAK-Fn14 inh | HIF-2a inh | CF NFkB block | others
O=C1NC(=O)N(Cc2ccccc2)C(=O)/C1=C\C=C\c1ccco1 | 89* | -51* | -7 | 11 | 46* | 74* | Peg3 prom inh-2=63*
CCN(c1ccc(C(O)(C(=O)OC)C(F)(F)F)cc1)S(=O)(=O)c1ccccc1 (stereo not given) | 5 | -3 | -5 | 2 | 2 | 9
COc1ccc(CN2Cc3cnnn3-c3ccccc3C2C)cc1 (stereo not given) | 23 | 6 | 6 | 21 | 15 | 23
CNCC(=O)c1ccccc1 | 2 | 13 | 10 | -23 | 12 | -22
COc1cc(/C=C/c2nc3ccccc3c(=O)n2-c2ccc(O)cc2)ccc1O | 42 | -7 | 27 | 54* | 7 | -40
COc1cc2c(c(OC)c1OC)-c1ccc(C(=O)O)cc1[C@@H](NC(C)=O)CC2 | -7 | 15 | 2 | -3 | 10 | -9
CCn1nc(-c2ccccc2)nc2c(=O)n(C)c(=O)nc1-2 | 8 | -16 | -1 | 18 | 17 | 3
CCn1c(=O)cc(SCC(=O)N2CCC3(CC2)OCCO3)c2ccccc21 | -8 | -4 | -22 | 14 | -14 | -48
Cc1cc(O)c2c(c1)C(=O)C13C(=C2O)C(=O)[C@H]2[C@@H](O)[C@@H]1[C@H]1[C@H](O)[C@@H]3C(=O)C3=C(O)c4c(O)cc(C)cc4C(=O)C312 (stereo not given in full) | 19 | -14 | 8 | 72* | -18 | 79*
Cc1ccc(C(O)(C(=O)OC(C)C)C(O)c2ccc(F)cc2)cc1 (stereo not given) | x | x | x | x | 2 | x
O=C1NC(=O)N(c2ccccc2)C(=O)/C1=C\C=C\c1ccccc1 | 61* | 18 | -24 | 67* | 82* | 35
CCCCn1c(NS(=O)(=O)c2ccc(C)cc2)c(C(=O)OCC)c2nc3ccccc3nc21 | 20 | 0 | 63* | 58* | 4 | 12
CCOC(=O)c1c(N)n(Cc2ccco2)c2nc3ccccc3nc12 | 12 | 6 | 10 | 7 | 9 | -13
S=C1NC2(CCCCC2)NC12CCCCC2 | -3 | 5 | -11 | -9 | 10 | -3
COc1cccc(CNC2CN3CCC2CC3)c1OC (stereo not given) | 0 | 11 | 7 | 68* | 12 | -6
O=C1NC(=O)N(Cc2ccco2)C(=O)/C1=C/C=C/c1ccco1 | 63* | -15 | 14 | 35 | 87* | 78* | Peg3 prom inh-2=73*
CSc1cccc(NP2(=O)OCC(C)([N+](=O)[O-])CO2)c1 (stereo not given) | -3 | 17 | -2 | 25 | 2 | 3
Cc1ccnc(-n2c(C)cc(C=C3C(=O)N(C)C(=S)N(C)C3=O)c2C)c1 | 3 | 5 | 1 | 87* | -2 | 4
